Data on 1 molecule can be found in PubChem BioAssay AID1159569 (Broad Institute, 2015).

Results with a measured potency or affinity are listed apart. Inconclusive results are not listed. Activity calls are given as the source filed them. How the calls were made is not given here.

The test is described as follows: toxicity to human HepG2 hepatoma cells – cell-based, plate reader, dry powder samples, cytotoxicity control, dose response (AID 1159569).

With `OC[C@H]1Nc2ccc(C#Cc3cccnc3)cc2[C@H]2NCC[C@H]21`, the call was inactive.
